# Whole data set: some 68,000 sequences, median “fluorescence intensity (a.u.)” near 9,100, cut for the highest 2% near 16,000. The full list was thinned out, with the highest values kept by preference.
# Molecular target: OsWRKY34 (Oryza sativa, UniProt Q0JBA9 1-250)
# Experiment: protein-binding microarray (RPBM); PBS, 2% BSA, 51.3 ng/ul salmon testes DNA, 50 uM zinc acetate, 200 nM TF, 25 C, 1 h; high values mean tight binding
# Details: protein: recombinant; tags: N-terminal polyhistidine and DsRed monomer fusion (pET32a); label: CyDye5-dUTP incorporated in the synthesized complementary strand; 3' TTTTT single-stranded linker to array surface; dsDNA, one strand shown
# In short: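 Transcription factors, each fused N-terminally to a polyhistidine tag and DsRed, were expressed in E. coli BL21-CodonPlus and purified on Ni–NTA. A custom Agilent array was made double-stranded by primer extension with Cy5-dUTP and blocked with 2% BSA. It was incubated with 200 nM protein in PBS, 2% BSA, salmon testes DNA and 50 µM zinc acetate at 25 °C for 1 h, then washed. The binding signal is per-feature fluorescence intensity (arbitrary units) read on an Axon 4000B scanner.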
# Sequence of OsWRKY34 (Q0JBA9 entry or part of it): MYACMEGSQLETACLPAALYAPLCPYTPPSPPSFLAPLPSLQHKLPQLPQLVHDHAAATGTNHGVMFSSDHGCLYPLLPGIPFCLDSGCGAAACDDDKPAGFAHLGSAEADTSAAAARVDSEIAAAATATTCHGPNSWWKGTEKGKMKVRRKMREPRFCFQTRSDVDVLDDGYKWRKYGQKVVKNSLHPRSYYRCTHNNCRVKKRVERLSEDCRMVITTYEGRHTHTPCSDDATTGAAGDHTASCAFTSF
row,Sequence,binding signal
1,ACTTTGTAGCCCAATAACCACTATTTGATTCAACAGGTTTCGGAGTCACCTAGTGCAG,9900 fluorescence intensity (a.u.)
2,GATATTTTGCTTGTATTGTTCGACCACTCGTCTTATTAAACGGAGTCACCTAGTGCAG,8040 fluorescence intensity (a.u.)
3,CCCGTGCTCTTTGTAGATTTACTACCTTTGGACTTGACCTCGGAGTCACCTAGTGCAG,11200 fluorescence intensity (a.u.)
4,ATCGGAGACTGACTGAGTGAAGGTTGGTTGGTTCACACTTCGGAGTCACCTAGTGCAG,8750 fluorescence intensity (a.u.)
5,CACCGCCGAACGCACGATTTCTTCCCGACGCTGTCACTTGCGGAGTCACCTAGTGCAG,8190 fluorescence intensity (a.u.)
6,ACGGTGGCGGGGATGTGGAGGGAGGTGCAGGGGTGCGGGGCGGAGTCACCTAGTGCAG,22600 fluorescence intensity (a.u.)
7,ACCTGGCTGTGCATGTACTACCCCAATGCATTTCTCTCTCCGGAGTCACCTAGTGCAG,8250 fluorescence intensity (a.u.)
8,CCCACCGCTCCTCCGCGCCACGCTTCCTCGCCGCGCGCGCCGGAGTCACCTAGTGCAG,8390 fluorescence intensity (a.u.)
9,TGCCCGACTTGGCTTTCTCCTCCTCTCTCCTCCCGCAACCCGGAGTCACCTAGTGCAG,8600 fluorescence intensity (a.u.)
10,TTCCCTCCATATTTTAATGTATGACGCCGTTGACTTTTTACGGAGTCACCTAGTGCAG,17700 fluorescence intensity (a.u.)
11,ATTCCTTGTTGGTAACTGTACCCAGGGGCGGGTCCAACGTCGGAGTCACCTAGTGCAG,8270 fluorescence intensity (a.u.)
12,TACCGGTTAAAACGCCCAAGTCAGTGGCTCTCGTCCTCCTCGGAGTCACCTAGTGCAG,8860 fluorescence intensity (a.u.)
13,AGGGGAGGCGTCGCTTGGTCGCCATCTTCGTCGTTTGCTTCGGAGTCACCTAGTGCAG,9720 fluorescence intensity (a.u.)
14,GCTGTGGTCATGGACAGGGGACGGGCTGGGGTCGTCGCGCCGGAGTCACCTAGTGCAG,8090 fluorescence intensity (a.u.)
15,AATTTGGTGGGGTCGGGGTGGGTGCTTTAACTGGGGAGATCGGAGTCACCTAGTGCAG,24500 fluorescence intensity (a.u.)
16,CCAGAACGGCCGGTCAACGGCACCGTTGACCGTATGAGGGCGGAGTCACCTAGTGCAG,52400 fluorescence intensity (a.u.)
17,TTCTCCGCGCTGCAGTCCTCGCCACAACTCGTCGGCCGAACGGAGTCACCTAGTGCAG,11600 fluorescence intensity (a.u.)
18,CCACACCACCGTCCCCTCGCTGCCTGCCTCCACCTCACCTCGGAGTCACCTAGTGCAG,8950 fluorescence intensity (a.u.)
19,TTTTTTTTTCCTTTTGCTGACATGCATTATGTTTTCTATTCGGAGTCACCTAGTGCAG,10000 fluorescence intensity (a.u.)
20,AGATGTTTTGACTTTAGTCAAAGTCAAACTGCTTTAAGTTCGGAGTCACCTAGTGCAG,11800 fluorescence intensity (a.u.)
21,AGGAGGTGTTGTTTCTTGCGATCTTGGGTTGATTGATATGCGGAGTCACCTAGTGCAG,8460 fluorescence intensity (a.u.)
22,ATGAAATGTTTGTCATTTCTGGTGGGGCTGTTAGTTAATTCGGAGTCACCTAGTGCAG,9970 fluorescence intensity (a.u.)

row,Sequence,binding signal
1,CTAGCTCACACACAATTGCATACACCTAGCTCAAAAGCCTCGGAGTCACCTAGTGCAG,9080 fluorescence intensity (a.u.)
2,AGGTTGCCAGCGTGTGGGGTGGGTTATTTTCGTGTGCGGGCGGAGTCACCTAGTGCAG,11100 fluorescence intensity (a.u.)
3,GTAAATTATGTATGACGCGGTTGACTTTTTATTAACGTTTCGGAGTCACCTAGTGCAG,16800 fluorescence intensity (a.u.)
4,TAGACTTTTTCTCACATGTTTGACCATTCGTCTTATTCAACGGAGTCACCTAGTGCAG,11700 fluorescence intensity (a.u.)
5,ACTTTTTAGTGCGTATTTGACTATTCGTCTTATTTAAAAACGGAGTCACCTAGTGCAG,9800 fluorescence intensity (a.u.)
6,TAAGGGATGGGATGGTTGGCTTGGATCGAGTATATTTCTTCGGAGTCACCTAGTGCAG,18900 fluorescence intensity (a.u.)
7,CCGCGATCTGTTTCGTCCAGCTTAATTTGTTGCTGTTCTGCGGAGTCACCTAGTGCAG,11300 fluorescence intensity (a.u.)
8,GGCGGTATCGACGAAGAATCTCGGGGCGGTGGGGAGGTTTCGGAGTCACCTAGTGCAG,17700 fluorescence intensity (a.u.)
9,GATTTTTCTTTACATGTTCTTTTTCATCGATCTTTTGAGACGGAGTCACCTAGTGCAG,9460 fluorescence intensity (a.u.)
10,AAGGGGATCGGAGATGCCGCTGGGCAAGTACTACTGCGACCGGAGTCACCTAGTGCAG,29900 fluorescence intensity (a.u.)
11,GTTTTGATTGGCATATGGTCCCTCCAATCCGTGTAATTGTCGGAGTCACCTAGTGCAG,8320 fluorescence intensity (a.u.)
12,GCCGCTCACAGCCGTCTTCGCTTGCCCGCCGCCATCGCCACGGAGTCACCTAGTGCAG,17500 fluorescence intensity (a.u.)
13,GGCTCAACAAATAATGTGAAGATCTCTCATTTTCATTTTCCGGAGTCACCTAGTGCAG,8050 fluorescence intensity (a.u.)
14,TCCACCTTTTCATCAATATAGTCATGCATTAATACAGTCACGGAGTCACCTAGTGCAG,8670 fluorescence intensity (a.u.)
15,GTCCAGATACTAAGGTGTATGGTATTATCGGAAAACCTGTCGGAGTCACCTAGTGCAG,24300 fluorescence intensity (a.u.)
16,CATCTACGTGCTCTCTTTGGTTGGGGTGTTCTTGCTGCTACGGAGTCACCTAGTGCAG,17700 fluorescence intensity (a.u.)
17,CGCCACCACTGCTGCCATCGTCAACATCCTATATGATTTTCGGAGTCACCTAGTGCAG,13400 fluorescence intensity (a.u.)
18,ATCTAGGATACCGTTGACTTTTCGTACTAACATTTGACGTCGGAGTCACCTAGTGCAG,32800 fluorescence intensity (a.u.)
19,ATGTCCCTAATTACTGCGTTTTCCATTTTGCTGTTTTTTACGGAGTCACCTAGTGCAG,16500 fluorescence intensity (a.u.)
20,GATGGACATTGTTTGCCATCACCGTCAACGACCGTTGACTCGGAGTCACCTAGTGCAG,12900 fluorescence intensity (a.u.)
21,GACTATGCGCGCTATATAAAGGATCACATTATCTCATACTCGGAGTCACCTAGTGCAG,8930 fluorescence intensity (a.u.)
22,CTGTATGGCCACCGTCGCAGCTCGTCCTACACGTTTCTCACGGAGTCACCTAGTGCAG,10600 fluorescence intensity (a.u.)

row,Sequence,binding signal
1,TGTATAGTTTAGGGGTGAAGATTTCTGGTTTTGTGGTTAACGGAGTCACCTAGTGCAG,11500 fluorescence intensity (a.u.)
2,GGAGGCATGATGGCGGCATGGTGGAGGGTGGGGTGACGTGCGGAGTCACCTAGTGCAG,12000 fluorescence intensity (a.u.)
3,TTATGCATCGATATATACCACATGTCAACCGATGAATTCACGGAGTCACCTAGTGCAG,9490 fluorescence intensity (a.u.)
4,TCAAAACGGCCCACTCGCCGCCCGCCACGTGTCCGACCCGCGGAGTCACCTAGTGCAG,8920 fluorescence intensity (a.u.)
5,TTTTGGTGGGTGGGTTTGGGACGTTGGATTGGTGGTGGACCGGAGTCACCTAGTGCAG,12600 fluorescence intensity (a.u.)
6,ACTCCGGCGGGTTAGGGTTTGGGGTTGGGGTGAGGGTAGGCGGAGTCACCTAGTGCAG,10900 fluorescence intensity (a.u.)
7,CCCACCTCGCTGTCGTTTCTTCCTCTGGCTGGTCGCGTTGCGGAGTCACCTAGTGCAG,12700 fluorescence intensity (a.u.)
8,AAGCTTTGACTTTTTTTTGTCAAATTTTTTAAGTTTGATTCGGAGTCACCTAGTGCAG,20400 fluorescence intensity (a.u.)
9,CCTGCCGTTTTCTTTTTCTTTTTCTTTCCTTTTCCTTTTTCGGAGTCACCTAGTGCAG,17000 fluorescence intensity (a.u.)
10,CTTTTATTTAACGGATGTTTCACCATGGTCTTTACTGTAGCGGAGTCACCTAGTGCAG,9320 fluorescence intensity (a.u.)
11,CTATCGTCATCCTCGCGATCGCCGCATTCATCCATCCACTCGGAGTCACCTAGTGCAG,12800 fluorescence intensity (a.u.)
12,TCTCTGCTTCTCGTTGTTCTTGGTTGGTTGTTGTTGTAGACGGAGTCACCTAGTGCAG,19400 fluorescence intensity (a.u.)
13,ACCTATCTTTCTCTATTTTTTATTTTTTTAGCGAAACACACGGAGTCACCTAGTGCAG,9780 fluorescence intensity (a.u.)
14,ACTCCTCTTCTCTTCATTTTCTTCTTCCCCTGTGCTTCTCCGGAGTCACCTAGTGCAG,10900 fluorescence intensity (a.u.)
15,TCTATTGGGGCGGGGTGTGGTAAGGAAATTACAGTTTGCACGGAGTCACCTAGTGCAG,17700 fluorescence intensity (a.u.)
16,TGGTTTGGTTGTGGTAGATCTTTTTTACTTATTGCTACCACGGAGTCACCTAGTGCAG,15800 fluorescence intensity (a.u.)
17,CGGCTAGGGACGGGGACGACGCCGGAGTGGGTGGGGAAGGCGGAGTCACCTAGTGCAG,8680 fluorescence intensity (a.u.)
18,ACCTGTTTCGTTCGTCCACGCCAGCGCCAACCGGACATGACGGAGTCACCTAGTGCAG,9460 fluorescence intensity (a.u.)
19,CGTTGACTTTTTTAAATATATAATTATTAATTTTTTTTCTCGGAGTCACCTAGTGCAG,23900 fluorescence intensity (a.u.)
20,GTTGGGGTGGTTGGTTTGGGGATCCCCTGTTGTACCCTGCCGGAGTCACCTAGTGCAG,10700 fluorescence intensity (a.u.)
21,ACCATCCAGCGCGTAACCGATTCCCTGTACATTCGGCCGCCGGAGTCACCTAGTGCAG,9080 fluorescence intensity (a.u.)
22,GTCAAATTTCTGTGCTCCATAAGATCTCTTCTCTTTTTTTCGGAGTCACCTAGTGCAG,16700 fluorescence intensity (a.u.)

row,Sequence,binding signal
1,TTTGGGCCGGGTTTTTGGTTTCTTCCTTTTTTTTTCTGGGCGGAGTCACCTAGTGCAG,12600 fluorescence intensity (a.u.)
2,GGTGGGAGTGCGCATTGAGGATAAGCCACTGATGACGTCTCGGAGTCACCTAGTGCAG,8600 fluorescence intensity (a.u.)
3,GGTTATTATATCTACAAAATTCTTGCACACCTCAGCAATGCGGAGTCACCTAGTGCAG,8090 fluorescence intensity (a.u.)
4,CTTCTTCTATATCTGTAATCTTTCCTTATCTCCTCCCATGCGGAGTCACCTAGTGCAG,8520 fluorescence intensity (a.u.)
5,CATCCGTATGATTCGACTTTTTTTTCACGTTGATTTTATACGGAGTCACCTAGTGCAG,9050 fluorescence intensity (a.u.)
6,TGCTTGTTCCGGTTCCTTCCCAACCCTTTTGCAAGAACACCGGAGTCACCTAGTGCAG,9120 fluorescence intensity (a.u.)
7,TTGGTGAGAACAGCCTTATCTCTATCGCTTTACTCTCTCTCGGAGTCACCTAGTGCAG,8150 fluorescence intensity (a.u.)
8,GAGATGCGGCACGGTTGGCTTGTTGACTTTTTCCGGCCCGCGGAGTCACCTAGTGCAG,17500 fluorescence intensity (a.u.)
9,CCGAGCACCCACCCGCCGCCGCCGCCGTCGCCGATTCATGCGGAGTCACCTAGTGCAG,9080 fluorescence intensity (a.u.)
10,CGCTGCTTTTGCTGCTGCTGTTGATGATGCATCCCATTCCCGGAGTCACCTAGTGCAG,9140 fluorescence intensity (a.u.)
11,CGTGTGGGTGGGTGGGTGGAGTGGACTGGTTTCTGTGAGCCGGAGTCACCTAGTGCAG,18500 fluorescence intensity (a.u.)
12,GTATGACTTCTCCGTTTTTATATTTGCACTAATTTTTTAACGGAGTCACCTAGTGCAG,11200 fluorescence intensity (a.u.)
13,AACCTTTTCTTTCTTTCTTCACTTTGGTTGCGTTGCGTCTCGGAGTCACCTAGTGCAG,24200 fluorescence intensity (a.u.)
14,CGGCGGAGGAGGAGGAGGAGGGGTGGGGAAGAAGAGGGGACGGAGTCACCTAGTGCAG,22800 fluorescence intensity (a.u.)
15,AATCCATAATTAGTAAATATTTACTGTAGCACCATATTGTCGGAGTCACCTAGTGCAG,9810 fluorescence intensity (a.u.)
16,TTCGTTTGACTTTTGCCGTTTCAAATTTGAATTCTCGAAACGGAGTCACCTAGTGCAG,9080 fluorescence intensity (a.u.)
17,TGGTTTTATGTGTGAGTTGGGGTAGTGGCGTTGGTAGGTTCGGAGTCACCTAGTGCAG,11700 fluorescence intensity (a.u.)
18,ACTCCTACAGTAGTGACTTGAGTAGCGCTTCTTTTTTCCACGGAGTCACCTAGTGCAG,9440 fluorescence intensity (a.u.)
19,GGAGGTGGGGAGGGGAGGAGAGGGGAAGAAGGAAGAAAAACGGAGTCACCTAGTGCAG,13300 fluorescence intensity (a.u.)
20,TGCTTTGGTTGTCTTCTTTATCTAGAAGGCTTTGATTGCTCGGAGTCACCTAGTGCAG,9520 fluorescence intensity (a.u.)
